# Screening data: PubChem, Sanford-Burnham Center for Chemical Genomics
# CYP2C9 act = increases human cytochrome P450 2C9 activity; recombinant CYP2C9, luciferin-H conversion, luminescence; active compounds read high; factor 1 = untreated enzyme, 0 = blocked; activation factor at 5 µM; 96,000 tested, 1.4% active; AID 1024;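 active = activation factor of 2 or more for CYP2C9 at a 5 µM dose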
# CYP2C19 act = cytochrome P450 2C19 (human) activation; P33261; recombinant CYP2C19, luciferin-H EGE luminescence; active compounds read high; 0 = fully inhibited enzyme, 1 = untreated enzyme; activation factor at 5 µM; 96,000 tested, under 10 active;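 active = activation factor of at least 2 at 5 µM in the primary screen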
# CYP2C19 inh = human CYP2C19 inhibition; inhibition, % at 5 µM; 96,000 tested, 21% active; CYP2C19 Supersomes, luciferin-H EGE luminescence, 30 min; P33261; AID 778;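 active = CYP2C19 inhibition above a set limit at 5 µM in the primary screen, cut at about 50% in these data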
# CYP2C9 inhib = blocks human cytochrome P450 2C9; P11712; CYP2C9 Supersomes, luciferin-H conversion, luminescence; inhibition, % at 5 µM; 96,000 tested, 20% active;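 active = blocking of liver enzyme CYP2C9 beyond about 50% at 5 µM, limit read from the data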
# PTK2B oligo ant = Pyk2 (human) oligomerization antagonism | z-score (the deposit names both 25 µM and 10 µM) | Q293 cells, Pyk2 FERM NanoBiT luminescence; active compounds read low | 99,000 tested, 0.83% active | Q14289 | AID 1347419;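 active = Z-score of -3 or lower, scaled per plate to the spread of control and sample wells; inactive = z-score above -3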;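 note: negative z-score means lost luminescence so less FERM oligomerization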
# A number is an active result; n = inactive; x = not tested or not shown. Shown are actives, neighbours in structure and some others; about 28% of the full set was active somewhere.
SMILES,CYP2C9 act,CYP2C19 act,CYP2C19 inh,CYP2C9 inhib,PTK2B oligo ant
COC(=O)Cn1cnc2c1c(=O)n(C)c(=O)n2C,x,x,x,x,n
O=C1CC(N2CCN(S(=O)(=O)c3cccc(C(F)(F)F)c3)CC2)C(=O)N1Cc1ccccc1 (stereo not drawn),n,n,59,n,n
COc1cccc(OC)c1C(=O)NC(C)c1ccccc1 (stereo not drawn),x,x,x,x,n
CCOc1ccccc1N1CSC2=C(C#N)C(c3c(OC)ccc4ccccc34)CC(=O)N2C1 (stereo not drawn),n,n,75.1,99.9,x
CCn1nc(C)c(C(=O)Nc2cc(Oc3cc(C)cc(C)c3)cc([N+](=O)[O-])c2)c1C,n,n,n,n,n
c1coc(-c2nnc(SCc3nc4ccccc4[nH]3)o2)c1,n,n,n,n,n
CCOC(=O)C1C2C=CC3(CN(c4ccccc4CC)C(=O)C13)O2 (stereo not drawn),x,x,x,x,n
Clc1cccc(-c2cc3nc4c(c(N5CCOCC5)n3n2)CCCC4)c1,n,n,70.1,88.6,n
CCOc1ccc(C2c3cc(OC)c(OC)cc3CC(=O)N2c2ccc(OC)cc2)cc1 (stereo not drawn),n,n,n,n,n
CC(=O)SC(C)CC(=O)NCc1ccccc1 (stereo not drawn),n,n,n,n,n
Cc1cccc(N2CCN(C(=O)COc3cc(=O)n(C)c4ccccc34)CC2)c1C,n,n,51,n,n
CC(=O)Nc1ccc(-c2nc3c(C)cccc3[nH]2)cc1,n,n,n,n,n
CC1CCN(CCc2nc3cc(NS(=O)(=O)c4ccc(F)cc4)ccc3n2C)CC1,n,n,n,n,n
CCCOc1ccc(/C(O)=C2/C(=O)C(=O)N(CCN(CC)CC)C2c2ccncc2)cc1 (stereo not drawn),n,n,n,n,x
Cc1cc(NC(=O)CSc2nnc3c4c(C)c(C)sc4ncn23)no1,n,n,n,56.3,n
COc1ccc(C2CCCN2C(=O)Nc2ccc(C)c(C)c2)cc1OC (stereo not drawn),n,n,76,n,x
CCn1nnc(-c2ccccc2NC(=O)C(F)(F)F)n1,n,n,70,n,n
CCCc1nnc(SCC(=O)N2CCCCC2)n1CCCOC,n,n,n,n,n
CCOc1ccc(C2NC(=O)NC(C)=C2C(=O)OC)cc1C (stereo not drawn),n,n,n,n,n
CCOc1ccccc1-c1nc(-c2ccncc2)no1,n,n,78,n,n
O=C(O)c1ccc(CNCc2c(Cl)cccc2Cl)cc1,n,n,n,n,n
CN(c1ccc(C(=O)N2CCCCC2)cc1)S(C)(=O)=O,n,n,n,n,n
Cc1ccc(NS(=O)(=O)c2ccc(OCC(=O)NCc3ccco3)cc2)cc1,n,n,75,85,n
CCc1c(C(=O)Nc2cc(C)ccc2OC)[nH]c(C)c1C(C)=O,n,n,55.1,n,n
COc1ccc(C(=O)N2CCCC2)cc1,n,n,n,n,n
SMILES,CYP2C9 act,CYP2C19 act,CYP2C19 inh,CYP2C9 inhib,PTK2B oligo ant
COc1ccc(N2CC(C(=O)NCc3cccnc3)CC2=O)cc1 (stereo not drawn),n,n,n,n,n
CCOc1ccc(C(CCc2ccccc2)NC(=O)c2ccccc2)cc1OCC (stereo not drawn),n,n,76,68,n
Cc1ccc(S(=O)(=O)NCCn2c(C)cc3ccccc32)cc1,n,n,66.7,68.4,x
CCOc1ccc(Cl)cc1CSc1n[nH]c(CC)n1,n,n,94,72,n
O=C1Nc2ccccc2CCC1Sc1nnc(-c2ccc(Cl)cc2)s1 (stereo not drawn),x,x,x,x,n
Cc1cc(C)n(-c2nc(Nc3ccccc3C)nc(-n3nc(C)cc3C)n2)n1,n,n,n,n,x
CCOC(=O)c1c(C)[nH]c(C)c1-c1ccccc1OC,n,n,67,n,n
COc1ccccc1NC(=O)COc1cc(C)nc(C(C)C)n1,n,n,n,n,n
O=C1N=C(N2CCc3ccccc3C2)S/C1=C\c1cccc(O)c1,x,x,x,x,n
O=C(CSc1ncnc2c1oc1ccccc12)NC1CCCCC1,n,n,72.5,72.4,x
Cc1cc(CN2C(=O)c3ccccc3C2=O)on1,n,n,n,n,n
Cc1nn(-c2ccccc2)c(Cl)c1/C=C/C(=O)c1ccccc1,n,n,70,66,n
CC1CCN(C(=O)c2cc(F)c(F)cc2Cl)CC1,x,x,x,x,n
N#Cc1ccccc1Sc1ccccc1C(=O)Nc1ccc(Br)cc1,n,n,n,n,-3.5
COc1ccccc1NC(=O)c1c(C)oc2c1CCCC2,x,x,x,x,n
COc1ccc(Cl)cc1C(=O)OCC(=O)NC(=O)c1cccn1C,3.3,n,n,n,n
CCCNC(=O)N[C@@H](CCSC)C(=O)OC,n,n,n,n,n
CCC(CC)NC(=O)COC(=O)c1ccc(OCC(=O)Nc2ccccc2OC)c(OC)c1,n,n,71,n,n
COc1ccccc1NC(=O)C(O)C(O)C(=O)Nc1ccccc1OC (stereo not drawn),3.2,n,n,n,n
O=C(O)C1C(c2ccccc2)C(C(=O)Oc2ccc(O)cc2)C1c1ccccc1 (stereo not drawn),n,n,n,80,n
CCOC(=O)N1CCN(C(=O)Nc2ccc(Cl)cc2)CC1,n,n,n,n,n
CCOC(=O)CCC(=O)N1CCOCCOCCN(C(=O)CCC(=O)OCC)CCOCCOCC1,n,n,n,n,n
Cc1c(Cl)c(C(=O)NC2C3CC4CC(C3)CC2C4)nn1C (stereo not drawn),x,x,x,x,n
CCOC(=O)C1CCN(C(=O)CCc2c(C)nc3c(-c4ccc(F)cc4)c(C)nn3c2C)CC1,n,n,n,n,x
CC(C)(C)c1nnc2sc(SCC(=O)c3cccs3)nn2c1=O,n,n,n,95.5,n
SMILES,CYP2C9 act,CYP2C19 act,CYP2C19 inh,CYP2C9 inhib,PTK2B oligo ant
CCOc1ccc(NC(=O)Cn2nnc(-c3ccccc3NC(=O)c3cccs3)n2)cc1,n,n,n,50,n
O=S(=O)(N/N=C/c1cn(Cc2ccccc2)c2ccccc12)c1ccccc1,n,n,n,87,n
COC(=O)COc1ccc(S(=O)(=O)NC2CCCCCC2)cc1,n,n,94,88,n
O=C(c1ccc(-c2ccccc2)cc1)N1CCN(C(=O)c2ccco2)CC1,n,n,n,n,n
Cc1ccc(C(=O)N(CC(=O)NC2CCCC2)Cc2cccs2)s1,n,n,74,88,n
O=C(NC1CCCC1)C(c1cccs1)N(CC1CCCO1)C(=O)Cc1cccs1 (stereo not drawn),n,n,n,n,n
COC(=O)c1cccc(NC(=O)CN2CCOCC2)c1,n,n,n,n,n
O=C(Nc1cccc(C(F)(F)F)c1)C(SCCO)c1ccccc1 (stereo not drawn),x,x,x,x,n
N#Cc1c(Sc2ncc(C(F)(F)F)cc2Cl)nsc1C/C=N\OCc1c(F)cccc1Cl,n,n,n,n,n
O=C1c2ccccc2NC2CCCCC12 (stereo not drawn),5.1,n,n,n,n
O=c1c2ccccc2sn1-c1ccc(S(=O)(=O)N2CCCC2)cc1,n,n,n,75,n
